# The source made the active and inactive calls. The calls were made as follows: active = hit-call score of the fitted dose curve at least 0.9, where 1 is the maximum; inactive = score below 0.9.
# Read-out: Monocyte Chemoattractant Protein-1 (MCP1), CCL2 (gene 6347)
# Experiment: BSK_4H_MCP1: BioMAP Diversity Plus: 4H Assay for Monocyte Chemoattractant Protein-1 (MCP1) Biomarker Activity (AID 2283018)
# Settings: primary human endothelial cells (HUVEC); actives raise or lower the signal
# Summary of the method: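 Human umbilical vein endothelial cells (4H system) dosed with chemical; MCP-1 measured by ELISA 24 h after dosing. Bidirectional curve fitting against DMSO negative control as baseline; parallel SRB total-protein staining tracks overt cytotoxicity.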
Structure (SMILES),AC50,outcome
CCOC(=O)COc1ccc2c(c1)CC(NCC(O)c1cccc(Cl)c1)CC2 (stereo not given),28.2 µM (active),–
O=C1OC(=O)C2C3C=CC(C3)C12 (stereo not given),–,inactive
O=P(OC(CCl)CCl)(OC(CCl)CCl)OC(CCl)CCl,–,inactive
CCCCCCCCCCCCCCCO,29.1 µM (active),–
COCCOCCOCCOC,–,inactive
CC(C)=CCCC(C)CCO (stereo not given),–,inactive
C1=CCCC=CCCC=CCC1,–,inactive
CC[C@H]1CC[C@H](NCc2cc3c(cc2OC)[C@H]2C[C@H]2C(=O)N3C)[C@H](c2ccccc2)N1,–,inactive
O=C(CCCCCCCCc1cccnc1)N1CCC(C=C(c2ccccc2)c2ccccc2)CC1,5.75 µM (active),–
CC(C)(O)c1coc(S(=O)(=O)NC(=O)Nc2c3c(cc4c2CCC4)CCC3)c1,–,inactive
CCN(C(=O)c1cc(C)cc(OC[C@H](C)Nc2ccncc2)c1)C(C)C,–,inactive
Cc1ccc(S(=O)(=O)O)cc1C,–,inactive
CNS(=O)(=O)c1cc(C(=O)N2CCC(CCN3C4CCC3CC(n3c(C)nc5ccccc53)C4)(c3cccc(F)c3)CC2)c(Cl)cc1F (stereo not given),–,inactive
CCCCC(CC)COC(=O)CCCCCCCCC(=O)OCC(CC)CCCC (stereo not given),–,inactive
O=C(NS(=O)(=O)/C=C/c1ccccc1)c1ccc(F)cc1Cl,–,inactive
CCOc1cccc(-n2cc(C(=O)N3CCN(c4cc(C(=O)O)c5ccccc5c4)CC3)nc2-c2ccc(C)cc2)c1,23.3 µM (active),–
O=C(OC[C@H]1O[C@@H](OC(=O)c2cc(O)c(O)c(OC(=O)c3cc(O)c(O)c(O)c3)c2)[C@H](OC(=O)c2cc(O)c(O)c(OC(=O)c3cc(O)c(O)c(O)c3)c2)[C@@H](OC(=O)c2cc(O)c(O)c(OC(=O)c3cc(O)c(O)c(O)c3)c2)[C@@H]1OC(=O)c1cc(O)c(O)c(OC(=O)c2cc(O)c(O)c(O)c2)c1)c1cc(O)c(O)c(OC(=O)c2cc(O)c(O)c(O)c2)c1,6.1 µM (active),–
COCCOc1cc2cc(C(=O)NC3CCN(C(C)C)CC3)n(CC(=O)Nc3ccc(Cl)cn3)c2cn1,–,inactive
CCc1cc(SCc2sc(-c3ccc(C(F)(F)F)cc3)nc2CN2CCN(c3ccc(OC)cc3)CC2)ccc1OCC(=O)O,8.42 µM (active),–
CCCCCCCCO,–,inactive
CC(C)CCCCCCOC(=O)c1ccc(C(=O)OCCCCCCC(C)C)c(C(=O)OCCCCCCC(C)C)c1,–,inactive
Nc1nc2ncc(CNc3ccc(C(=O)N[C@@H](CCC(=O)O)C(=O)O)cc3)nc2c(=O)[nH]1,–,inactive
Cn1c(=O)cc(Oc2ccc(F)cc2F)c2cnc(NCC(C)(C)O)nc21,–,inactive
CC(=O)OCCC(C)C,–,inactive
COC(=O)CC(=O)OC,–,inactive
Cc1c(-c2cccnc2)c2ccccc2n1CCCCC(=O)O,–,inactive
Nc1cccc(N)c1,–,inactive
CC[C@H](C)C(=O)O[C@H]1C[C@@H](C)C=C2C=C[C@H](C)[C@H](CC[C@@H]3C[C@@H](O)CC(=O)O3)[C@H]21,1.98 µM (active),–
COC(=O)c1ccccc1O,–,inactive
CC[C@H]1OC(=O)[C@H](C)[C@@H](O[C@H]2C[C@@](C)(OC)[C@@H](O)[C@H](C)O2)[C@H](C)[C@@H](O[C@@H]2O[C@H](C)C[C@H](N(C)C)[C@H]2O)[C@](C)(O)C[C@@H](C)C(=O)[C@H](C)[C@@H](O)[C@]1(C)O,–,inactive
